The list is not random: actives were taken first. Their share in the collection is about 4.7%.
D1 ag – Allosteric Agonists of the Human D1 Dopamine Receptor: qHTS; D(1A) dopamine receptor (Homo sapiens), P21728; HEK293 T-REx D1 cells, calcium flux, agonist mode; activation, % at 2 µM; 1% of 360,000 active; further: 0% is about no effect
Target sequence (P21728 whole entry, looked up): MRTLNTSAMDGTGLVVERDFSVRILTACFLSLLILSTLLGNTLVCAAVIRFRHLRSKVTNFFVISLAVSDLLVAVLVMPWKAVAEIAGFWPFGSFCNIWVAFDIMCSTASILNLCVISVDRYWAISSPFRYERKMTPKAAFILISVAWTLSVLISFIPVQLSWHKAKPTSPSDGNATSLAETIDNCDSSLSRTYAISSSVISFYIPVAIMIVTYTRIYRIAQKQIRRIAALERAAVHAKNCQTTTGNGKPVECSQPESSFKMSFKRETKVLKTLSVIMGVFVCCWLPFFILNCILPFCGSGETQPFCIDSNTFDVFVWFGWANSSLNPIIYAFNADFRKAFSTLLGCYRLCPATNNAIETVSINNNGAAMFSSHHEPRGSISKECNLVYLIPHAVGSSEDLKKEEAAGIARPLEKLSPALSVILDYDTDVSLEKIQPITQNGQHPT
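Inducible HEK293 T-REx D1 cells, force-coupled to calcium signalling, were plated at 4000 cells/well with tetracycline and held overnight at 30 C. After no-wash calcium dye loading, compound-evoked calcium rise over 180 s flagged agonists.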
D1 potentiator – Potentiators of Human D1 Dopamine Receptor: qHTS | D(1A) dopamine receptor (Homo sapiens), P21728 | HEK293 TREx D1 cells, calcium flux, dopamine EC20 potentiation | potentiation, % at 10 µM | 0.036% of 360,000 active | AID 504651, 2011; in the data active means potentiation above about 30%; further: 0% is about no effect
TRHR ag – qHTS for Small Molecule Agonists and Allosteric Enhancers of Human TRH Receptor: Primary Screen for Agonists; 0.18% of 360,000 active; activation, % at 2 µM; Thyrotropin-releasing hormone receptor (Homo sapiens), P34981; AID 493084, 2011; TRHR cells, calcium flux fluo-8, FDSS agonist mode; further: 0% is about no effect
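Agonist-mode FDSS calcium read (Ex 480/Em 530, 1 s cycles) in 1536-well TRHR cells with fluo-8 dye, after 10-cycle baseline and 23 nL compound addition; TRH at EC20 (10 nM final) added afterwards for the enhancer phase.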
TRHR PAM – qHTS for Small Molecule Agonists and Allosteric Enhancers of Human TRH Receptor: Primary Screen for Enhancers; 0.66% of 360,000 active; Thyrotropin-releasing hormone receptor (Homo sapiens), P34981; AID 493056, 2011; TRHR cells, fluo-8 calcium fluorescence, EC20 TRH enhancement; enhancement, % at 2 µM; in the data active means enhancement above about 30%; further: 0% is about no effect
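Enhancer read-out: after compound pinning and an initial kinetic agonist-mode read, an EC20 of TRH (10 nM final) was injected and fluo-8 calcium signal (Ex 480/Em 530) followed at 1 s/cycle for 100 cycles in TRHR-expressing cells.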
D1 antag – Antagonist of Human D 1 Dopamine Receptor: qHTS. HEK293 TREx D1 cells, calcium flux, dopamine EC80; stronger effect = lower value. activity change, negative = inhibition, % at 10 µM. 3.2% of 360,000 active. AID 504652, 2011; in the data active means activity change below about -30%; further: on the % scale 0 is the no-effect control and ±100 the full control effect
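Compound effects on dopamine-evoked calcium signalling were measured in tetracycline-induced HEK293 Trex D1 cells. Dopamine at EC80 followed a 180 s compound pre-read, and fluorescence was tracked kinetically for 180 s more.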
* = called active by the depositor; ! = a repeat was not active. Unless noted, no stated cut-off is given here; in the data, active means activation above about 30%; inactive means the rest.

CC1CN(C(=S)Nc2ccccc2C(F)(F)F)CC(C)O1 (configuration not stated) was read as D1 ag 1.6, D1 potentiator -0.8, TRHR ag 0.0, TRHR PAM 4.2 and D1 antag -33.7*.
`Cc1ccc(C(=O)NCCc2csc(C)n2)cc1` gave D1 ag -1.4, D1 potentiator -3.5, TRHR ag -0.6, TRHR PAM 12.8 and D1 antag -26.7.
For Cc1ccc(C2Nc3cc(C)c(C)cc3-n3c(-c4ccccc4)c4c(=O)n(C)c(=O)n(C)c4c32)o1 (configuration not stated) the results were D1 ag -1.0, D1 potentiator -1.8, TRHR ag -0.1, TRHR PAM 3.9 and D1 antag 20.4.
Cc1ccc(F)cc1NC(=O)Cn1c(C)cc(C)c(C#N)c1=O was read as D1 ag 2.5, D1 potentiator -0.2, TRHR ag -1.0, TRHR PAM 13.2 and D1 antag 10.1.
`CCn1c(=N)n(CC(O)COc2cccc(C)c2)c2ccccc21` (configuration not stated) gave D1 ag 78.7*, D1 potentiator -3.8, TRHR ag -1.3, TRHR PAM -3.0 and D1 antag -4.1.
O=C(NCCCN1CCN(c2ccccc2F)CC1)Nc1ccc(F)cc1 was read as D1 ag 4.1, D1 potentiator -11.3, TRHR ag -0.3, TRHR PAM 2.6 and D1 antag -78.7*.
`Cc1ccccc1-c1csc2ncnc(Sc3nnnn3C)c12` gave D1 ag -0.8, D1 potentiator 7.6, TRHR ag -1.4, TRHR PAM -0.7 and D1 antag 2.2.
For CC(C)NC(=S)Nc1ccc2nc3n(c(=O)c2c1)CCCCC3 the results were D1 ag 2.4, D1 potentiator -3.6, TRHR ag -0.3, TRHR PAM 9.8 and D1 antag -79.3*.
`Cc1cc(OC(C)C(=O)N(Cc2ccco2)Cc2ccccc2F)cc(C)c1Cl` (configuration not stated) gave D1 ag 13.4, D1 potentiator 1.8, TRHR ag 3.6, TRHR PAM -1.7 and D1 antag -3.4.
O=C(Nc1cccc2ncccc12)c1ccc(F)cc1 was read as D1 ag 3.7, D1 potentiator -9.7, TRHR ag 1.3, TRHR PAM -5.8 and D1 antag 1.1.
C/C(=N\Nc1ccc([N+](=O)[O-])cc1)c1ccc2c(c1)OCO2 was read as D1 ag 37.7*, D1 potentiator -3.5, TRHR ag 11.8, TRHR PAM -3.0 and D1 antag -38.3*.
Cc1cccc(-n2c(SCC(=O)NC3CCCC3)nnc2-c2ccoc2C)c1 was read as D1 ag -0.1, D1 potentiator -2.5, TRHR ag -0.5, TRHR PAM 8.0 and D1 antag 19.6.
Screening CC(C)CN(CC(C)C)c1nnc(NC(=O)Nc2cccc(C(F)(F)F)c2)s1 returned D1 ag 0.3, D1 potentiator -2.1, TRHR ag -0.5, TRHR PAM 4.0 and D1 antag -16.3.
`Cc1ccc(CNC(=O)CN(c2ccc(C(C)C)cc2)S(=O)(=O)c2c(C)n[nH]c2C)cc1` gave D1 ag 1.0, D1 potentiator 5.0, TRHR ag -1.2, TRHR PAM -2.8 and D1 antag 19.5.
Screening CCn1cc(CN2CCC(n3nccc3NC(=O)C3CCCC3)CC2)cn1 returned D1 ag 1.4, D1 potentiator -2.9, TRHR ag 0.5, TRHR PAM 0.2 and D1 antag -51.9*.
Screening N=C1/C(=C\c2coc3ccccc3c2=O)C(=O)N=C2SC(c3ccncc3)=NN12 returned D1 ag 255.5*, D1 potentiator -2.0, TRHR ag 145.8*, TRHR PAM 32.5* and D1 antag -31.4*.
For Cc1ccc(C)c(N2CCN(c3nc4ccc(Cl)cc4n4cnnc34)CC2)c1 the results were D1 ag 2.0, D1 potentiator -2.3, TRHR ag 0.4, TRHR PAM -1.0 and D1 antag -22.3.
Screening CCn1c(=O)n(CC)c2cc(N3CCCC3)c(NC(=O)Nc3cc(C)cc(C)c3)cc21 returned D1 ag 40.2*, D1 potentiator -0.1, TRHR ag 1.3, TRHR PAM 0.2 and D1 antag -6.2.
O=[N+]([O-])c1ccc(C(O)CN=Cc2ccc(O)cc2O)cc1 (configuration not stated) was read as D1 ag 1.3, D1 potentiator 11.9, TRHR ag -0.3, TRHR PAM -7.6 and D1 antag -2.1.
`CCn1c2ccccc2c2nnc(SCC(=O)Nc3ccccc3OC)nc21` gave D1 ag 4.6, D1 potentiator -0.7, TRHR ag 0.1, TRHR PAM -4.6 and D1 antag -32.9*.
For CCN(CCNC(=O)C1CCN(S(=O)(=O)c2cccc3cccnc23)CC1)c1ccccc1 the results were D1 ag 3.3, D1 potentiator -2.8, TRHR ag -1.7, TRHR PAM 36.6* and D1 antag -6.3.
Screening CCC1CCCCN1C(=O)COc1ccc(N(C)S(=O)(=O)c2ccc(C)cc2)cc1 (configuration not stated) returned D1 ag 7.5, D1 potentiator 0.1, TRHR ag -0.4, TRHR PAM -1.8 and D1 antag 12.5.
For COCC(=O)N1CCc2cc(OC)c(OC)cc2C1COc1ccc2c(C)cc(=O)oc2c1 (configuration not stated) the results were D1 ag -1.3, D1 potentiator 0.7, TRHR ag 0.2, TRHR PAM 0.3 and D1 antag 5.8.
`O=C(NC1CC2CCC(C1)N2Cc1ccccc1)c1cccc(F)c1` (configuration not stated) gave D1 ag 3.5, D1 potentiator -7.8, TRHR ag 0.1, TRHR PAM 3.6 and D1 antag -50.3*.
`CCOc1ccc(CNc2ccc(N3CCOCC3)c(C(=O)O)c2)cc1` gave D1 ag 3.5, D1 potentiator -10.9, TRHR ag -0.1, TRHR PAM -3.4 and D1 antag -56.4*.
COc1ccccc1N1CCN(CCCNC(=O)Cn2ncc3c([nH]c4ccccc43)c2=O)CC1 was read as D1 ag 0.3, D1 potentiator -13.1, TRHR ag 0.2, TRHR PAM 31.7*! and D1 antag -29.6.

Screens (PubChem BioAssay)
